Assay outcomes (PubChem BioAssay)
The list is not random: actives were taken first. Their share in the collection is about 0.38%.
Eya2 phos inh – Eya2 (human) phosphatase inhibition | O00167 | recombinant Eya2, OMFP fluorescence dephosphorylation (OMFP is methylfluorescein phosphate) | Potency, µM (titrated, usually from 76.9 µM), for the others: at the top dose activity, negative = inhibition, hits mostly inhibitors | actives 0.006% (n = 330,000); also: potency is read from the fitted curve at half-maximal effect; % is scaled to controls: 0 for no effect and ±100 for the full control effect
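Eya2 (0.2 uM) preincubated 10 min at ambient with compound, then OMFP substrate added at 50 uM; 10 min reaction in 50 mM HEPES pH 7.5, 50 mM NaCl, 5 uM MgCl2, 0.05% BSA, 1 mM DTT. Fluorescence read at Ex 485/Em 525 nm.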
USP2a block – USP2a (human) protease inhibition. USP2 core, Ub-CHOP2 coupled fluorogenic reporter, 485/531. AID 463254. actives 0.01% (n = 330,000). O75604. Potency, µM (doses to about 38.3 µM), without a hit: top-dose activity change, negative = inhibition, hits mostly inhibitors;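 also: potency is read from the fitted curve at half-maximal effect; plate controls were DMSO wells for no effect and full inhibition by NEM control for full effect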
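Deubiquitinase activity read as fluorescence (485/531 nm) after Ub-CHOP2 cleavage activates the enterokinase reporter on its substrate; USP2 core 10nM, Ub-CHOP2 and substrate 25nM each, 30min compound preincubation then 60min RT; data normalized to NEM, curves fitted.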
TR SRC2 fluor cs – alters Texas Red total fluorescence, flagging assay interference | actives 0.29% (n = 280,000) | Potency, µM (highest dose often 106 µM), inactives show top-dose fluorescence change, negative = quenching | TRb/SRC2 Texas Red total fluorescence interference; active = well fitted curve in either direction with a large enough effect; inconclusive = small, poorly fitted or top-dose-only effect; also: potency is read from the fitted curve at half-maximal effect; % is scaled to controls: 0 for no effect and ±100 for the full control effect
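Human TRb ligand-binding domain at 0.6 uM with 20 nM Texas Red SRC2 peptide in Tris buffer containing 1 uM T3 and 5% DMSO, incubated with compound 5 h at ambient temperature. Total fluorescence (555/632 nm) calculated as parallel + 2 × perpendicular.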
TSHR antag – blocks TSH signaling through the human TSH receptor. P16473. TSHR-expressing cells, TSH-stimulated cAMP HTRF, 2 h; hits give low values. activity change, negative = inhibition, % at 11.5 µM. actives 0.2% (n = 330,000). AID 504810;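 active = activity change below a set negative limit, meaning inhibition stronger than a set level, cut at about -70% in these data; inconclusive = activity change between two set negative limits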; also: % is scaled to controls: 0 for no effect and ±100 for the full control effect
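TSHR-expressing cells, 200/well, pre-treated with compound, then stimulated with EC80 TSH (4nM final) for 2 hours at 37 deg C. cAMP measured by competitive HTRF: anti-cAMP cryptate antibody in lysis buffer plus cAMP-d2, read after 30 minutes at room temperature.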
TRb-SRC2 inh – disrupts binding of human TR beta to SRC2. TRbeta-SRC2 peptide binding, fluorescence polarization; receptor liganded with 1 µM T3. actives 0.065% (n = 280,000). Potency, µM (series often up to 106 µM), for inactives: at the highest dose activity change, negative = inhibition, hits mostly inhibitors;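 also: potency is read from the fitted curve at half-maximal effect; plate controls were bound peptide for no effect and peptide without receptor for full effect; nearly all actives have a fitted effect of over 50% in size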
Target sequence (P10828 whole entry, looked up): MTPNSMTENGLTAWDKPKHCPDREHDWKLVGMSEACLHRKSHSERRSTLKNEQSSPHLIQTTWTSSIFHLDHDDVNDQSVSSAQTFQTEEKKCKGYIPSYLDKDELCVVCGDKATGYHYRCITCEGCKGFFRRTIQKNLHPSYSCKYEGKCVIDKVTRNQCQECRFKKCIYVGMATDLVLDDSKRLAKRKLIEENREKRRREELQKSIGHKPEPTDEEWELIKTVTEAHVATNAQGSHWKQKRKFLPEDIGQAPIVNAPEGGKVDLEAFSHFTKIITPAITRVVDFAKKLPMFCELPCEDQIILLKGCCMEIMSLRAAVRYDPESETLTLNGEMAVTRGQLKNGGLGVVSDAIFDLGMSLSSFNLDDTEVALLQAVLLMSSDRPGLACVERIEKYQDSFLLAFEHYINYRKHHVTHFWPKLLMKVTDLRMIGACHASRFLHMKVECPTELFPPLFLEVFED
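Binding of a 20-amino-acid Texas Red SRC2 peptide (20 nM) to TRb ligand-binding domain (0.6 uM) with agonist T3 at 1 uM was followed by fluorescence polarization after a 5 hr room-temperature incubation.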
CBFb-RUNX1 inh – CBF-beta/RUNX1 interaction disruption; Q01196+Q13951; AlphaScreen CBFb-His/RUNX1-biotin binding, biochemical; Potency, µM (doses to about 59.8 µM), without a hit: top-dose activity, negative = inhibition, most hits filed as inhibitors; 230,000 tested, under 10 active; AID 1477; also: % of control where 0% means no effect
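AlphaScreen proximity signal reports loss of binding between His-tagged CBF-beta and biotin-labelled RUNX1, each at 30 nM. Proteins are pre-associated for 20 minutes, compounds added for 15 minutes, then beads for 90 minutes, all at ambient temperature.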
* hit, by the source's call; ? = inconclusive; . = not tested or not shown; ! = repeats disagree; [ ] = remark or other dose. Unless noted, calls follow the shape of the dose curve; as a rule, active = well fitted curve in the direction sought with a large enough effect; inconclusive = small, poorly fitted or top-dose-only effect, or another doubt; inactive = no such curve, though single readings can be large; an effect the other way counts as inactive or inconclusive.

SMILES	Eya2 phos inh	USP2a block	TR SRC2 fluor cs	TSHR antag	TRb-SRC2 inh	CBFb-RUNX1 inh
COc1cc(OC)c(-c2c3cc(O)c(=O)cc-3oc3cc(O)c(O)cc23)cc1OC	?	?	40µM*[fluorescent]	0	?	.
COc1ccc(OC)c2c1C(=O)C(Cl)=C(Cl)C2=O	4%	2%	-2%	-103*	4%	0%
Cc1ccc(NC(=O)CSc2nc3ncc(Br)cc3[nH]2)cc1C	5%	0%	.	-88*	.	.
CN1CCN(C2=CC3=CC(=C(C#N)C#N)CCC3CC2)CC1 (stereo not given)	?	?	1%	-93*	-12%	-24%
Cc1cc(C)n(C(=O)/C(C#N)=N\Nc2ccccc2[N+](=O)[O-])n1	14%	1%	-4%	-12	2%	-2%
CCN(CC)c1cc2c(cc1F)c(=O)c(S(=O)(=O)c1ccc(OC)cc1)cn2Cc1ccccc1	.	.	112µM*[quencher]	.	-25%	.
O=C(CSc1ccccn1)Nc1ccccc1F	-13%	3%	-4%	1	-3%	9%
COc1ccc(N)c2c1C(=O)c1ccccc1C2=O	-11%	-3%	50µM*[fluorescent]	-22	32µM*	?
Cc1cc(C)c(NC(=O)CSc2nc3ncc(Br)cc3[nH]2)c(Cl)c1	0%	1%	.	2	.	.
Oc1ccc(NCc2ccccc2OCc2ccccc2)cc1	-11%	3%	50µM*![fluorescent]	9	35µM*	.
Cc1cccc(OCC(=O)NCC2(N3CCN(C)CC3)CCCCC2)c1C	.	.	1259µM*[quencher]	.	-10%	.
Cc1cc(NC(=O)COc2ccc(Cl)cc2Cl)n(-c2ccccc2)n1	-34%	1%	-3%	-17	-11%	0%
Cn1cnc(S(=O)(=O)Nc2ccc(Cl)c(C(F)(F)F)c2)c1	1%	2%	.	6	.	.
CC1CCN(Cc2c(C(=O)N/N=C/c3cc(Cl)ccc3O)nnn2-c2nonc2N)CC1	-5%	3%	.	-100*	.	.
CN(C)c1ccc(/C=C(/C(=O)c2ccc(Cl)cc2Cl)n2cncn2)cc1	-1%	4%	31623µM*[quencher]	6	-9%	-1%
CC(NC(=O)Nc1ccc(O)cc1)(C(F)(F)F)C(F)(F)F	-27%	2%	3%	-8	35µM*	8%
CSc1nc(SCCO)c2sc3nc(-c4ccco4)c4c(c3c2n1)CC(C)(C)OC4	-24%	10µM*	?	6	10%	?
C=CCCCCCCCCCCCC	.	.	-4%[201 µM]	.	3%[201 µM]	.
CC(=O)N1c2ccc(S(=O)(=O)NCCC(=O)Nc3ccc(C)c(Cl)c3)cc2CC1C (stereo not given)	15%	-2%	.	-2	.	.
CCN1CCN(C(=O)c2ccc3c(c2)N(Cc2ccccc2)C(=O)c2ccccc2S3(=O)=O)CC1	9%	1%	0.013µM*[quencher]	-7	-16%	.
Cn1ncc(S(=O)(=O)Cc2ccccc2)c(Br)c1=O	9%	.	.	-12	.	.
CN(C)c1ccc(NC(=O)C2C3C=CC(C3)C2C(=O)O)cc1 (stereo not given)	-13%	0%	.	-89*	.	.
COc1ccc(C(C(=O)NC(C)(C)C)N(CCc2ccccc2)C(=O)CCC(=O)Nc2cc(C)on2)cc1 (stereo not given)	-12%	-6%	.	-106*	.	.
CN(C(=O)CN1C(=O)S/C(=C\c2ccccc2Cl)C1=O)C1CCS(=O)(=O)C1 (stereo not given)	13%	0%	.	-7	.	.
Cc1ccc2oc(=O)c3c4cc(O)c(O)cc4oc3c2c1	.	.	-10%	.	10%	-8%
SMILES	Eya2 phos inh	USP2a block	TR SRC2 fluor cs	TSHR antag	TRb-SRC2 inh	CBFb-RUNX1 inh
O=C(Nc1nc(-c2ccccc2)cs1)c1ccc(N2CCOCC2)c([N+](=O)[O-])c1	-11%	2%	0%	-101*	6%	?
COc1ccc2nc(NC(=O)CSc3nc(SC)ns3)sc2c1	-2%	-9%	-5%	-13	10%	-5%
CCOC(=O)c1cc(-c2ccc(OC)cc2)n(CCC(=O)Nc2ccccc2OC)c1C	.	.	-1%	.	-1%	.
CCn1c(C)c(C2=CCN(S(=O)(=O)c3ccc(C)cc3)CC2)c2ccccc21	-4%	0%	0%	7	-5%	0%
Cc1ccc2nc(NC(=O)C3CCN(S(=O)(=O)c4cc([N+](=O)[O-])ccc4Cl)CC3)sc2c1	-4%	-2%	-14%	-42	9%	?
O=C(NNC(=O)c1ccc2c(c1)OCO2)NC12CC3CC(CC(C3)C1)C2	8%	1%	1%	-32	4%	-1%
CC(=O)c1ccc(NS(=O)(=O)c2cc3[nH]c(=O)c(=O)[nH]c3cc2C)cc1	.	.	6%	.	2%	.
O=S(=O)(Nc1cccc(-n2cnnn2)c1)c1ccccc1C(F)(F)F	-5%	3%	.	-136*	.	.
N#CC(C#N)=C1C=CC=CN1/C(=C\c1ccco1)C(=O)c1ccc(Br)cc1	-16%	2%	3%	-91*	-3%	3%
O=c1c(O)cc(C2Oc3cc(O)cc(O)c3CC2O)cc2c(C3Oc4cc(O)cc(O)c4CC3O)cc(O)c(O)c12 (stereo not given)	.	.	28µM*[quencher]	.	1%	.
Cc1ccc(C(=O)O)cc1N1C(=O)c2cccc3c([N+](=O)[O-])ccc(c23)C1=O	?	8%	.	-73*	.	.
CCN(CC)C(=O)Cn1cc(S(=O)(=O)Cc2cccc([N+](=O)[O-])c2)c2ccccc21	-20%	0%	.	-2	.	.
Cc1c(Cl)cccc1NC(=O)c1oc2ccc(S(=O)(=O)N3CCCCCC3)cc2c1C	.	.	-1%	.	-3%	.
O=C(COc1ccccc1)NC(=S)Nc1cccc([N+](=O)[O-])c1	-7%	-1%	0.89µM*[quencher]	40	?	-19%
